Data on 100 compounds can be found in PubChem BioAssay AID1220 (Sanford-Burnham Center for Chemical Genomics, 2008).

About 1,300 (0.68%) of roughly 190,000 compounds were called active. Cut-off read from the data, not from the text of the source: active = inhibition above about 50%; inactive = the rest. For the sample, actives were picked, then their nearest neighbours and some compounds at random.

The target in this assay is Mannose-6-phosphate isomerase (Homo sapiens) (UniProt P34949). Kind of assay: MPI inhibition at elevated mannose 6-phosphate – biochemical, fluorescence intensity, high mannose 6-phosphate, primary screen (AID 1220). The settings on record: recombinant PMI enzyme, coupled fluorescence intensity; at 20 µM; active compounds read high.
Sequence of Mannose-6-phosphate isomerase (Homo sapiens) (P34949 whole entry, looked up): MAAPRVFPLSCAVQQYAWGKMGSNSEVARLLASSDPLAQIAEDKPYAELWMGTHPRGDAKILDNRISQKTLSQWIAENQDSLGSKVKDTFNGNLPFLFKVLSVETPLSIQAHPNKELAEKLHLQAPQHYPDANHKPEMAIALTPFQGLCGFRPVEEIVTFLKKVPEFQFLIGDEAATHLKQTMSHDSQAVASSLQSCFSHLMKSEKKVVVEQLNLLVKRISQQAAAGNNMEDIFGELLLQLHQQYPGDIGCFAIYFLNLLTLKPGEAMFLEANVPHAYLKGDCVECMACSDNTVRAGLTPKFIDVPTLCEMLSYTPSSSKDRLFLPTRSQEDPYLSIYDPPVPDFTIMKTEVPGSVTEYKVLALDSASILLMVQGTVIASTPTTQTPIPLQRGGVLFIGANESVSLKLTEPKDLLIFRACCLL
A word on the inhibition: it is the change of the read-out against control, counted positive when it falls. In the case of `Cc1ccc(OCC(=O)c2cc(C)n(C3CC3)c2C)c([N+](=O)[O-])n1`, the inhibition is 10.6% (inactive).
In the case of `CCOC(=O)c1c(-c2ccco2)csc1N`, the inhibition was 57.9% (active).
`Cc1ccc(OCC(O)CN2C(=O)NC(C)(C)C2=O)cc1` (stereo not given): the inhibition was 5.5% (inactive).
Take `Cc1cccc(NCC(=O)N/N=C\c2cccc(Oc3ccccc3)c2)c1`: the inhibition was 12.6% (inactive).
On to `O=C(N/N=C/c1ccc(Br)o1)c1cccnc1`, for which the inhibition was 5.3% (inactive).
Turning to `O=C(NC(=S)Nc1ccccc1N1CCOCC1)c1sc2ccccc2c1Cl`, the inhibition is 7.5% (inactive).
For `CCOC(=O)N1CCC(NS(=O)(=O)c2ccc3c(c2)oc(=O)n3C)CC1`, the inhibition was 12.9% (inactive).
To `O=C(OC1CCN(c2ncc(C(F)(F)F)cc2Cl)CC1)c1ccc(Cl)cc1` belongs 7.7% (inactive).
In the case of `Cc1ccc(N2C(=O)c3cccc(Oc4ccc(Cl)cc4)c3C2=O)c(C)c1` it was 50.4% (active); in that of `CCOc1cc(N2CCOCC2)c(OCC)cc1NC(=O)COC(=O)c1ccccc1C`, 11.5% (inactive); in that of `Nc1nc(F)cc(NCc2ccccc2)n1`, 10.5% (inactive).
Regarding `Cc1ccc(C)c(OCC(=O)N/N=C/c2ccsc2)c1`, the inhibition is 3% (inactive).
To `CCCCOC(=O)c1ccc(NC(=S)NC(=O)c2c(Cl)cnn2C)cc1` belongs 62.3% (active); to `Cc1ccc(Cn2c(=O)sc3ccccc3c2=O)cc1`, 8% (inactive); to `S=C(c1ccc2c(c1)OCO2)N1CCCCCC1`, 3.6% (inactive).
To `CC(=O)Nc1ccc(OCC(O)CN2CCN(c3cc(Cl)ccc3C)CC2)cc1` (stereo not given) belongs -2% (inactive); to `CCCSc1cc(=O)n(-c2ccc(F)cc2)nc1C(=O)OCC`, -6% (inactive).
For the compound `O=C1C(Cl)=C(NCC2CCCO2)C(=O)N1c1ccccc1` (stereo not given), the inhibition is 2.7% (inactive).
With `CCOc1ccc(N=C2Sc3nc4ccc(C)cc4cc3CN2CCOC)cc1`, the inhibition is 9.3% (inactive).
Take `Cc1c(/C=N\NC(=O)c2ccc(F)cc2)cnn1C`: the inhibition was 9.7% (inactive).
`Cc1ccc(NS(=O)(=O)c2cc([N+](=O)[O-])ccc2NNC(=S)Nc2cc(C)ccc2C)c(C)c1`: the inhibition was 9.1% (inactive).
To `COc1cc(C2C3C(=O)N(Cc4ccccc4)C(=O)C3ON2c2ccccc2)cc(OC)c1O` (stereo not given) belongs 54.2% (active); to `CC(=O)OCCCNc1cc(Sc2ccc(C)cc2)c2nonc2c1[N+](=O)[O-]`, 45.7% (inactive).
`Nc1cc2c(cc1[N+](=O)[O-])OCCOCCOCCO2`: the inhibition was 19.7% (inactive).
`CC(C)CCN1CCN(C2CCN(c3ccc4c(c3)OCO4)CC2)CC1CCO` (stereo not given): the inhibition was 52.3% (active).
Take `O=C(CCc1c[nH]c2ccccc12)NCC(=O)Nc1ccc(F)c(F)c1F`: the inhibition was -1.9% (inactive).
On to `O=C(c1ccccc1)c1cc2ccccc2o1`, for which the inhibition is -9.2% (inactive).
In the case of `Cc1ccc(C)c(NC(=O)CSc2n[nH]c(-c3ccncc3)n2)c1` it was 4.4% (inactive); in that of `O=C(c1ccccc1)N1CCOC12CCN(c1ncc(C(F)(F)F)cc1Cl)CC2`, 2.1% (inactive).
`O=C(CCS(=O)(=O)Cc1ccc(Cl)cc1)NCCCN1CCOCC1`: the inhibition is 4.1% (inactive).
Turning to `CCc1ccc2c(c1)C(c1cccs1)=NNC(c1cccnc1)=N2`, the inhibition is 3.3% (inactive).
To `COc1ccccc1/C=N/NC(=O)c1ccccc1Cl` belongs 2.7% (inactive).
To `COc1ccc2cc3cc(C(=O)NCCN4CCN(Cc5ccccc5)CC4)oc3nc2c1` belongs -5.6% (inactive); to `Cc1ccc(NC(=O)CS(=O)CC(=O)NCCCN(C)c2ccccc2)cc1` (stereo not given), 11.5% (inactive); to `Cc1noc(C)c1S(=O)(=O)N1CCC(C(=O)NCCN2CCC(C)CC2)CC1`, 7.6% (inactive).
For the compound `O=[N+]([O-])c1cc(-c2n[nH]c(-c3ccccc3)n2)cc([N+](=O)[O-])c1`, the inhibition is -4.6% (inactive).
In the case of `C=CCn1c(C(C)NC(=O)c2ccccc2C)n[nH]c1=S` (stereo not given) it was 2.2% (inactive); in that of `CC1(C)Cc2ccccc2/C(=C/C(=O)N2CCCCCC2)N1`, -22.6% (inactive).
As for `CC(C)c1ccc(S(=O)(=O)/N=C2/C=C(Sc3ncn[nH]3)C(=O)c3ccccc32)cc1`, the inhibition is 80% (active).
In the case of `COCCNS(=O)(=O)c1cc(OC)ccc1OC` it was 8.6% (inactive).
Consider `CCOC(=O)C1=C(CSc2nc(-c3ccccc3)ccc2C#N)OC(N)=C(C#N)C1c1ccc(OC)cc1` (stereo not given), for which the inhibition was 29.4% (inactive).
As for `Cc1cc(C)c2cccc(N)c2n1`, the inhibition was 64% (active).
With `O=C1c2ccccc2C(Nc2ccc3c(c2)OCCO3)N1Cc1ccco1` (stereo not given), the inhibition was 0.2% (inactive).
`O=C(c1cccnc1)N1C2C=CC(C2)C1(C(F)(F)F)C(F)(F)F` (stereo not given): the inhibition was -7.8% (inactive).
As for `CCCN(C(=O)CSc1nc2c(cnn2-c2ccccc2)c(=O)[nH]1)C1CCS(=O)(=O)C1` (stereo not given), the inhibition is -13.4% (inactive).
For `C=CCNc1cc(N2CCCC2)ccc1[N+](=O)[O-]`, the inhibition is 51.8% (active).
`Oc1c(C(c2ccc(Cl)cc2)N2CCCC2)cc(Cl)c2cccnc12` (stereo not given): the inhibition was 44.8% (inactive).
For `Cc1nc2c([N+](=O)[O-])c(C)c(C)cc2[nH]1`, the inhibition was 4.2% (inactive).
On to `Cc1ccc(N=Cc2cc(Cl)cc(Cl)c2O)nc1`, for which the inhibition was 58.6% (active).
In the case of `Nc1ncc(-n2cncn2)c(-c2ccc(Cl)cc2)n1`, the inhibition is 9.9% (inactive).
Regarding `Oc1ccc2cc(Br)ccc2c1CN1CCCC1`, the inhibition was 43.2% (inactive).
Consider `CC(NC(=O)c1cc2ccccc2o1)c1ccccc1` (stereo not given), for which the inhibition is -9.3% (inactive).
For `COc1ccc(CC(=O)NC2CC(C)(C)NC(C)(C)C2)cc1`, the inhibition is -9% (inactive).
To `COc1cc(Cl)cc2c1Sc1ccccc1/C2=C/CCN(C)C` belongs -9.3% (inactive); to `O=C(CNc1ccccc1)NNC1=NCCC1`, 14.8% (inactive).
As to `Cc1onc(-c2c(Cl)cccc2Cl)c1C(=O)NCCCN1CCOCC1`, the inhibition is -0.3% (inactive).
In the case of `COc1ccc(OC)c(N=C2C(=O)Nc3ccccc32)c1`, the inhibition was 5.1% (inactive).
As to `O=C(CCCNC(=O)/C(=C\c1ccc(F)cc1)NC(=O)c1ccccc1)OCc1ccccc1`, the inhibition was 3.3% (inactive).
Consider `CCC/C=N/NC(=O)c1cc(-c2ccccc2)nc2ccccc12`, for which the inhibition was -2.1% (inactive).
`Cc1ccc(NC2=C(Cl)C(=O)c3ccccc3C2=O)cc1`: the inhibition was 41.8% (inactive).
Turning to `CCNCc1ccc(OCc2ccccc2F)c(OC)c1`, the inhibition was -4.4% (inactive).
Take `Cc1[nH][nH]c(=O)c1C(c1c(C)[nH][nH]c1=O)c1cn(C)c2ccccc12`: the inhibition was 54.8% (active).
`CCOC(=O)N1CCN(Cc2ccccn2)CC1`: the inhibition was -7.5% (inactive).
`O=C1NC(CCc2ccccc2)C(=O)N1Cc1ccc(Br)cc1` (stereo not given): the inhibition was 10.5% (inactive).
Regarding `O=C(/C=C/c1ccc(-c2ccccc2[N+](=O)[O-])o1)c1ccc(F)cc1`, the inhibition is 34.1% (inactive).
Consider `Clc1ccc(CNc2ccccc2NCc2ccc(Cl)nc2)cn1`, for which the inhibition was 53.8% (active).
As to `NNC(=O)c1cc2c(s1)CCCCCC2`, the inhibition was -2.3% (inactive).
For `Nc1cc(Cl)ccc1N1CCOCC1`, the inhibition was -3.8% (inactive).
Consider `Cn1cc(C(c2ccccn2)c2cn(C)c3ccccc23)c2ccccc21`, for which the inhibition was -0.8% (inactive).
On to `O=C(NCc1ccccn1)C(=O)NCC(c1ccco1)N1CCOCC1` (stereo not given), for which the inhibition was -8.8% (inactive).
With `COc1ccc2c(c1)C(=O)/C(=C/C=C/c1ccccc1)CC2`, the inhibition was 33.4% (inactive).
With `COc1cc(OC)cc(C(=O)OCC(=O)Nc2ccc(N3CCCCC3)cc2)c1`, the inhibition was -11.3% (inactive).
To `O=[N+]([O-])c1cc(-c2ncccn2)cs1` belongs -6.6% (inactive); to `OCCCNC(=S)Nc1ccc2nccnc2c1`, 53.9% (active); to `CC(=O)Nc1ccc(NC2=C/C(=N/S(=O)(=O)c3cccs3)c3ccccc3C2=O)cc1`, 54.1% (active).
Consider `C/C(=N\NC(=O)C(=O)Nc1ccc(C)cc1)c1ccncc1`, for which the inhibition was -7.3% (inactive).
Take `COc1ccc(NC(=S)Nc2ccc3nsnc3c2)cc1`: the inhibition was 47% (inactive).
Consider `COC(=O)c1c(C)nsc1NC(=O)Oc1ccccc1`, for which the inhibition was 50.4% (active).
As to `O=C(C1CCCO1)N(c1ccc(F)cc1)C1C=CS(=O)(=O)C1` (stereo not given), the inhibition was 52.9% (active).
To `Cc1nn(-c2ccccc2)c(C)c1C(=O)OCC(=O)c1c(N)n(CC(C)C)c(=O)n(C)c1=O` belongs 4.3% (inactive); to `CCCc1nc2c(sc3nc4c(cc32)COC(C)(C)C4)c(=O)n1CCN(C)C`, 50.8% (active).
With `O=C(NCCCCCCNC(=O)C1CCCC1)C1CCCC1`, the inhibition was -0.9% (inactive).
For the compound `COc1ccc(Br)cc1CN1CCN(C(=O)c2ccc(OC)c(OC)c2)CC1`, the inhibition is 2.3% (inactive).
In the case of `CC(=O)Nc1cccc(NC(=O)CSc2ccc3nnc(CCNC(=O)c4ccccc4)n3n2)c1` it was 10.1% (inactive); in that of `CCOC(=O)c1ccc(NC2OC(=O)c3ccccc32)cc1` (stereo not given), -0.5% (inactive); in that of `CCN(CC)CCNC(=O)CSc1c2c(nc3cc(Cl)ccc13)CCCC2`, 56.3% (active).
Take `COc1cccc(CN(C)C(=O)c2cccnc2SC)c1OC`: the inhibition is -6.5% (inactive).
To `CN=C(Nc1cccc(OC)c1)SC1CC(=O)N(c2ccc(C(=O)O)cc2)C1=O` (stereo not given) belongs 8.7% (inactive); to `CC(/C=N\Nc1nnc2c(n1)[nH]c1c(C)cccc12)=C\c1ccco1`, 7% (inactive).
For `O=C(CCN1CCN(S(=O)(=O)c2ccc(Br)cc2)CC1)Nc1ccccc1F`, the inhibition was -6.1% (inactive).
Take `CCOC(=O)C1CCN(C(=O)CSc2nccc(C)n2)CC1`: the inhibition is -8.5% (inactive).
On to `COc1ccc(S(=O)(=O)N2CCOC2CNC(=O)C(=O)NCCc2ccc(OC)c(OC)c2)cc1` (stereo not given), for which the inhibition was -0.2% (inactive).
In the case of `N#CCCCN1C(=O)C(=C(C#N)C#N)c2ccccc21`, the inhibition was 59.5% (active).
On to `N#Cc1cc(Oc2ccccc2)c(-n2nnc3ccccc32)cc1C#N`, for which the inhibition was 3.1% (inactive).
For the compound `CCN1/C(=C/c2ccc3cc(C)ccc3[n+]2CC)Sc2ccccc21`, the inhibition is -14.4% (inactive).
Consider `COc1cc(/C=C(/C#N)c2nc3ccccc3[nH]2)ccc1Oc1ncccc1[N+](=O)[O-]`, for which the inhibition is 11.5% (inactive).
On to `CC(=O)Nc1ccc(N(C(=O)CNC(=O)c2ccco2)C(C(=O)NCC2CCCO2)c2ccccc2)cc1` (stereo not given), for which the inhibition is -1.6% (inactive).
In the case of `O=C(CN1CCCCCC1)Nc1ccc(F)c(F)c1`, the inhibition was -9.6% (inactive).
In the case of `Cn1c(C(=O)NC2CC2)cc2c(=O)n(C)c3ccccc3c21` it was 0% (inactive); in that of `O=C(C[n+]1ccccc1)N/N=C/c1cccs1`, -14% (inactive).
